# Source: PubChem BioAssay
# Calls of active or inactive are those of the source.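 The calls were made as follows, unless noted: active = fluorescence slope higher than the sample average by over 3 SD (cut at about -0.22 in these data, passing the limit was not always enough); inactive = the rest.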
# Experiments:
# [1] = inhibitors of TNFa-induced NFkB p65 translocation, primary screen, imaging, HUVEC, MLSMR starter and 10KST1 sets (AID 438;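 active = inhibition above 20% together with a positive visual image hit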;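 also: compound added about 3h40 before a 20 min TNFalpha stimulation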;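 as to inhibition: signal is the nuclear over cytoplasmic p65 intensity ratio per well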); conditions: HUVEC TNFa-induced p65 nuclear translocation; cell count: measured here: nuclei count (cytotoxicity indicator), at 2.08 µM unless noted; inhibition: at 2 µM, stronger effect = higher value unless noted
# [2] = inhibitors of E-selectin induction by TNFa, primary screen, imaging, HUVEC, immunofluorescence, MLSMR starter and 10KST1 sets (AID 487;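 active = visually confirmed hit in the image check and inhibition above 20%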;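 as to inhibition: signal is fraction of cell area covered by stained E-selectin grains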;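 as to nuclei count: 100% = median nuclei count of all wells on the same plate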); conditions: HUVEC TNFalpha-induced E-selectin immunofluorescence imaging, at 2 µM; inhibition: stronger effect = higher value; nuclei count: measured here: cell number, toxicity
# [3] = DUSP6 inhibitors restoring Erk phosphorylation by chemical complementation, primary imaging in DUSP6-transfected HeLa (AID 609;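 active = compounds giving at least 50% inhibition in the cell-based MKP-3 phosphatase rescue imaging test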;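 as to inhibition: phospho-Erk level distribution per well compared with pooled transfected vehicle control wells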); conditions: HeLa MKP-3 transfected, phospho-Erk imaging KS statistic, at 10 µM
# [4] = target: Dual specificity protein phosphatase 6 (Homo sapiens) (UniProt Q16828); test: as above; conditions: HeLa MKP-3 transfected, phospho-Erk imaging KS statistic, at 10 µM, stronger effect = higher value
# Dual specificity protein phosphatase 6 (Homo sapiens), sequence (Q16828 whole entry, looked up): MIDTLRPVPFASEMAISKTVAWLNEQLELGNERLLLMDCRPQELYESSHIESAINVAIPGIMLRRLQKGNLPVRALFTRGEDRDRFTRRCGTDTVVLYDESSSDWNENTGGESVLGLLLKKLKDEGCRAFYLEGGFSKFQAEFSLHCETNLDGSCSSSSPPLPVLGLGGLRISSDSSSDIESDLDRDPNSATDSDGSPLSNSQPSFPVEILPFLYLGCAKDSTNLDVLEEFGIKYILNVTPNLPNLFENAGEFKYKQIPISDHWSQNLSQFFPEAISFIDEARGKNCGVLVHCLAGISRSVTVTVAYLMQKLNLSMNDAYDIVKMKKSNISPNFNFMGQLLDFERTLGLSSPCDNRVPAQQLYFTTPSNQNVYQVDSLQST
# [5] = target: Voltage-gated potassium channel subunit beta-2 (Rattus norvegicus) (UniProt P62483); test: KvBeta enzyme negative modulators, primary screen, biochemical, NADPH fluorescence (AID 622); conditions: recombinant KvBeta, 4-cyanobenzaldehyde reduction, at 10 µM, stronger effect = higher value;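 also: slope of raw intensity against log time taken from 70 to 1610 s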
# Voltage-gated potassium channel subunit beta-2 (Rattus norvegicus), sequence (P62483 whole entry, looked up): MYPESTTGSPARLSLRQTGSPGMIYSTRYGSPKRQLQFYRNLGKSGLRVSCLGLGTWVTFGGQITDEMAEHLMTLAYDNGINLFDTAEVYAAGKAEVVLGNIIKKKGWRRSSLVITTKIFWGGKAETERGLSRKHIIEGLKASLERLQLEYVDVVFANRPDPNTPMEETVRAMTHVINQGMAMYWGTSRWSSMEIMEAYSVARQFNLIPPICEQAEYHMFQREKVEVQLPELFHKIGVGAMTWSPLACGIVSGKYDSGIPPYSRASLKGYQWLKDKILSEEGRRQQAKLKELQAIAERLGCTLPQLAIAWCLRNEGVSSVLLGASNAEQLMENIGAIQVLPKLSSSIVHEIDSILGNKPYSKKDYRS
# [6] = target: Voltage-gated potassium channel subunit beta-2 (Rattus norvegicus) (UniProt P62483); test: KvBeta positive modulators, primary screen, biochemical, NADPH fluorescence (AID 623;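 active = NADPH fluorescence slope more negative than the mean of all samples by about 3 SD, 99.7% confidence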;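 also: fluorescence intensity change per second fitted from 20 to 320 s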); conditions: Recombinant KvBeta, NADPH fluorescence decrease slope, 10 min; at 10 µM; stronger effect = lower value
# [7] = target: Alpha-2C adrenergic receptor (Homo sapiens) (UniProt P18825); test: modulators of alpha2C/GIRK thallium flux, primary screen, cell-based, HEK293 alpha2C/GIRK1/2 (AID 624;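 active = fluorescence slope after compound addition differing from the mean of all screened samples at 99.7% confidence, in either direction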;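 also: slope of fluorescence ratio to pre-addition baseline per second over 15 to 24 s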); conditions: thallium flux BTC fluorescence, at 10 µM, actives lie on both sides
# Alpha-2C adrenergic receptor (Homo sapiens), sequence (P18825 whole entry, looked up): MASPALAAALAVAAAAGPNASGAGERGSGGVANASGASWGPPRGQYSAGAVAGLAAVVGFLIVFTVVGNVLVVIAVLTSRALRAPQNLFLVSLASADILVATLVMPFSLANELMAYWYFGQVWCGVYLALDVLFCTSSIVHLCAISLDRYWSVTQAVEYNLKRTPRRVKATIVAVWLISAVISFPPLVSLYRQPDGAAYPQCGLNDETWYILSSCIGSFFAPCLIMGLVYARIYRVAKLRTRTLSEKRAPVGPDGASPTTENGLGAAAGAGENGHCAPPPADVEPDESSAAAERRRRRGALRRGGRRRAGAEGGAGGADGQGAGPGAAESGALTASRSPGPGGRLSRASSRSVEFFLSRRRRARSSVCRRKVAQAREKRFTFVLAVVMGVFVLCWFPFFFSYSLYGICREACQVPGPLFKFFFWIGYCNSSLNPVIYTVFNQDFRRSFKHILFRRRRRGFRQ
# [8] = inhibitors of larval lipid processing in zebrafish, primary screen, whole organism, PED6 fluorescence, gall bladder and intestine (AID 686;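 active = a full or partial loss of lipid-probe fluorescence in the fish gall bladder, intestine or both, judged by eye; inactive = no fluorescence loss, or compound toxic to the fish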;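 also: larvae 5 to 7 days old with five fish per well; signal comes from phospholipase A2 cleavage of quenched PED6 carried via bile; overnight exposure to compound and PED6 before scoring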); conditions: Zebrafish larvae PED6 lipid processing, fluorescence scoring
# [9] = inhibitors of Chlamydomonas gravitaxis, primary screen, whole organism, Chlamydomonas reinhardtii, WT vs cilia-less mutant, absorbance, 96-well (AID 463189;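 active = inhibition at or above 50% relative to wild type and mutant plate controls; inactive = inhibition below 50%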;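 also: 0% = wild type cc124 cells in DMSO and 100% = ciliumless bld1 mutant cells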); conditions: OD600 absorbance, 2 days, at 10 µM, stronger effect = higher value
# [10] = target: Muscarinic acetylcholine receptor M4 (Homo sapiens) (UniProt P08173); test: compounds altering M4/GIRK thallium flux, either direction, primary screen, M4 allosteric agonist project, cell-based, HEK293 M4/GIRK, BTC-AM (AID 625;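 active = fluorescence slope after compound addition differing from the mean of all tested samples at 99.7% confidence, mostly higher but some lower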;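 also: thallium influx through GIRK channels coupled to M4 in HEK293 cells with BTC-AM dye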); conditions: at 10 µM, actives lie on both sides
# Muscarinic acetylcholine receptor M4 (Homo sapiens), sequence (P08173 whole entry, looked up): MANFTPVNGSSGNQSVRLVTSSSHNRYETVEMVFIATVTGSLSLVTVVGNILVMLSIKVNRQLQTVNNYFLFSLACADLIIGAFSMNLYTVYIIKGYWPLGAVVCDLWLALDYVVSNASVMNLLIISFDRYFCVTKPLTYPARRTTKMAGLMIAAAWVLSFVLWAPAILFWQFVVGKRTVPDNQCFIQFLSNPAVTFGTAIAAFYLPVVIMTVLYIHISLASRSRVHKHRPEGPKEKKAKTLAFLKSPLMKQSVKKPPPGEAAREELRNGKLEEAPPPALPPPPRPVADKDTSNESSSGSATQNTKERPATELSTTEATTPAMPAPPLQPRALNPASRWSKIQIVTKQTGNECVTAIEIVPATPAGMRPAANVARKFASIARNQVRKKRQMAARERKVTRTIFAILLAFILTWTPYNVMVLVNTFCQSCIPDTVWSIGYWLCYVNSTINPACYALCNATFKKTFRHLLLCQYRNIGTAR
# [11] = inhibitors of mutant huntingtin aggregation, primary screen, imaging, exon1htt(103Q)mCFP cells, high-content imaging (AID 483;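 active = visual image review flags a hit and inhibition of aggregation exceeds 20%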;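 also: compound exposure lasted 3 days before fixation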;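 as to nuclei count: percent of the per-plate median nuclei count of sample wells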); conditions: exon1htt(103Q)mCFP cell line, aggregate imaging, at 2 µM; inhibition of aggregation: stronger effect = higher value; nuclei count: measured here: cell count, toxicity
# [12] = inhibitors of Sendai virus-induced IRF3 signaling, primary screen, TLR/RLR signaling modifier project, cell-based, Sendai virus stimulus, luciferase, 10K MLSCN set (AID 602276;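 active = inhibition at or above 50% at 10 µM; inactive = inhibition below 50%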;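 also: firefly luciferase from ISG56 promoter only with Renilla not read in this screen; 0% = Sendai virus plus DMSO and 100% = medium plus DMSO without virus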); conditions: HEK293 RL24 IRF3 luciferase reporter, at 10 µM, stronger effect = higher value
# [13] = inhibitors of poly I:C-induced TLR3 signaling, primary screen, cell-based, poly I:C stimulus, luciferase, 10K MLSCN set (AID 602277;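 active = inhibition of the reporter signal at or above 50%; inactive = inhibition below 50%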); conditions: HEK293-TLR3 RL24 IRF3 luciferase reporter, at 10 µM, stronger effect = higher value
# [14] = measured here: cell density z-score
# [15] = measured here: nuclear c-Myc green intensity z-score
# [16] = measured here: nuclear pErk red intensity z-score, stronger effect = higher value
Structure (SMILES),cell count [1],inhibition [1],inhibition [2],nuclei count [2] [%],"z-score [3, 14]","z-score [3, 15]","z-score [3, 16]",inhibition [4],fluorescence slope [5],NADPH fluorescence slope [6],slope [7],outcome [8],inhibition [9],fluorescence slope [10],inhibition of aggregation [11],nuclei count [11] [%],inhibition [12],inhibition [13]
CCCc1nc2ccccc2c(=O)n1-c1ccccc1OC,587,-5.2% (inactive),-140% (inactive),134,-0.589,-0.508,-0.325,-4.78% (inactive),-0.375 (inactive),-2e-05 (inactive),0.00541 (inactive),inactive,-2.29% (inactive),,,,,
CCCCOCCCn1c(N)c(C(=O)OCCOC)c2nc3ccccc3nc21,525,-11.4% (inactive),-48% (inactive),152,-0.11,-0.345,0.203,15.5% (inactive),-0.052 (inactive),-3.5e-06 (inactive),0.00403 (inactive),inactive,29.3% (inactive),,,,,
C/C(Cl)=C/CC1(CN2CCCC2=O)C(=O)NC(=O)NC1=O,584,-2.5% (inactive),-26.8% (inactive),102,-1.18,1.93,0.656,-3.98% (inactive),-0.484 (inactive),-0.000274 (inactive),0.00947 (inactive),inactive,-13.6% (inactive),,,,,
COc1ccc(C(=O)CN2CCOCC2)cc1F,662,-8.3% (inactive),-111% (inactive),168,-0.933,0.019,-0.631,5.57% (inactive),-0.506 (inactive),-5.2e-05 (inactive),0.0047 (inactive),inactive,0.889% (inactive),,,,,
O=C1NCCN2CCCC12 (stereo not given),549,-10.8% (inactive),-50.9% (inactive),158,-1.06,-1.18,1.73,-0.608% (inactive),-0.497 (inactive),-0.000122 (inactive),0.00514 (inactive),inactive,13.6% (inactive),,,,,
Nc1c(C(=O)NCc2ccco2)c2nc3ccccc3nc2n1CCN1CCCCC1,676,18.1% (inactive),50.8% (inactive),138,-0.477,2.3,-0.0288,-6.06% (inactive),-0.0963 (inactive),-2.8e-05 (inactive),,inactive,131% (active),0.00537 (inactive),,,,
COc1ccc(CCn2c(O)c(C=NCCCN(C)C)c(=O)[nH]c2=O)cc1OC,338,-1.6% (inactive),-38.1% (inactive),108,,,,,-0.446 (inactive),-2.8e-05 (inactive),0.00426 (inactive),,,,12.1% (inactive),110,11.5% (inactive),8.09% (inactive)
COc1ccc2c(c1OC)C(=O)OC2c1c(O)n(C2CCCCC2)c(=O)[nH]c1=O (stereo not given),572,-9.7% (inactive),-2.8% (inactive),150,0.755,0.301,0.433,15.9% (inactive),-0.379 (inactive),-7.1e-05 (inactive),,inactive,6.27% (inactive),0.00555 (inactive),,,,
OC(c1ccc(F)cc1)C(c1ccccc1)N1CCOCC1 (stereo not given),679,2.9% (inactive),8% (inactive),153,-0.0994,1.62,0.344,-13.3% (inactive),-0.427 (inactive),-3.5e-05 (inactive),,inactive,-7.5% (inactive),0.00525 (inactive),,,,
CC(=O)Nc1ccc(OC(=O)c2ccccc2N)cc1,292,-3.4% (inactive),-96.3% (inactive),111,,,,,-0.447 (inactive),-1.3e-05 (inactive),0.00336 (inactive),,,,-8.5% (inactive),76.3,3.45% (inactive),27.2% (inactive)
CCCCNC(=O)Nc1ccc(C(O)(C(=O)OC)C(F)(F)F)cc1 (stereo not given),632,-8.8% (inactive),7.1% (inactive),154,0.744,-1.2,0.72,18.4% (inactive),-0.482 (inactive),-4.8e-05 (inactive),,inactive,8.19% (inactive),0.00513 (inactive),,,,
NCC1(c2ccc3c(c2)OCCO3)CCCC1,634,8.6% (inactive),-19.9% (inactive),120,-0.692,-0.463,0.187,-13.3% (inactive),-0.453 (inactive),-2.2e-05 (inactive),,inactive,-6.44% (inactive),0.0056 (inactive),,,,
COc1ccc(C2SCC(=O)Nc3c2c(=O)[nH]n3C2CCCCC2)cc1 (stereo not given),380,-8.8% (inactive),-197% (inactive),138,0.845,-1.45,-0.612,14% (inactive),-0.479 (inactive),-0.000101 (inactive),,inactive,6.02% (inactive),0.00663 (inactive),,,,
